Assay outcomes as filed in PubChem.
The list is not random: actives were taken first. Their share in the collection is about 3.8%.
Nrf2 inh = Nrf2 pathway inhibition; A549 ARE-Fluc reporter, luciferase luminescence, 18-24 h; Potency, µM (series often up to 46 µM), for inactives: at the highest dose activity change, negative = inhibition, usual class: inhibitors; hit rate 2.1% among 360,000; AID 504444; further: on the % scale 0 is the no-effect control and ±100 the full control effect; nearly all actives have a fitted effect of over 60% in size
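Concentration-response testing used A549 ARE_Fluc cells at 5000 cells/well. Following an 18-24 h compound incubation, viability was read by fluorescence (Ex 405/Em 525) and luciferase output by luminescence.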
HepG2 tox = kills HepG2 cells in TGF-b inhibitor counter-screen; HepG2 CAGA-GFP viability, ATP luminescence, 18 h; Potency, µM (doses to about 46.1 µM), without a hit: at the top dose activity change, negative = cytotoxicity, hits mostly cytotoxic; hit rate 0.76% among 410,000
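HepG2 CAGA-GFP cells (1000/well, DMEM with 1% FBS) received compound, then TGF-beta at 500 pg/mL final, and were incubated 18 hours at 37 degrees C. Viability was read by CellTiter-Glo luminescence. Media-only wells were set as complete cell-killing and DMSO as no toxicity.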
TGFb inhibitor = blocks TGF-b signaling; HepG2 CAGA-GFP TGF-b/SMAD3 reporter, GFP fluorescence, 18 h; TGF-beta stimulated, 500 pg/mL final; Potency, µM (top dose mostly 46.1 µM), for inactives: at the top dose activity, negative = inhibition, actives largely listed as inhibitors; hit rate 1.2% among 410,000; AID 588855; further: on the % scale 0 is the no-effect control and ±100 the full control effect; nearly all actives have a fitted effect of over 65% in size
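HEPG2 CAGA-GFP reporter cells (1000/well, DMEM with 1% FBS) received compounds, then recombinant TGF-beta at 500 pg/mL final for 18 hours at 37 degrees C. Per-cell GFP summed per well was normalised to unstimulated and stimulated DMSO controls before curve fitting.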
S2 tox = reduces viability in counter-screen for ATXN expression inhibitors. S2 cells (HEK-293 line with an ATXN2-luciferase reporter) viability, CellTiter-Fluor protease fluorescence, 24 h. Potency, µM (top dose mostly 56.7 µM), hits mostly cytotoxic. hit rate 0.49% among 400,000; further: nearly all actives have a fitted effect of over 40% in size
A549 viability = A549 cytotoxicity, counter-screen for Nrf2 inhibitors; A549 ARE-Fluc cells, CellTiter-Fluor viability, 18-24 h; Potency, µM (doses to about 46 µM), inactives show at the highest dose activity change, negative = cytotoxicity, usual class: inhibitors; hit rate 0.16% among 390,000; AID 504648; further: on the % scale 0 is the no-effect control and ±100 the full control effect
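A549 ARE_Fluc cells in 5% FBS OPTI-MEM were exposed to compounds in concentration-response for 18-24 h at 37 deg C. Viability was read by CellTiter-Fluor fluorescence (Ex 405/Em 525) after 30 min, before the luciferase read.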
ATXN2 expr inh = ATXN2 expression inhibition. Potency, µM (doses to about 57 µM), for the others: at the highest dose activity change, negative = inhibition, hits mostly inhibitors. hit rate 0.72% among 360,000. HEK-293 ATXN2-luciferase reporter, luminescence, 24 h; further: on the % scale 0 is the no-effect control and ±100 the full control effect; nearly all actives have a fitted effect of over 55% in size
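qHTS (up to 57 uM final) was run with 24 h compound exposure of reporter cells at 37 °C. Each well was multiplexed: SteadyGlo luminescence measured ATXN2-luciferase expression after a fluorogenic Gly-Phe-AFC viability readout (25 uM final).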
Active calls of the source: *; i = inactive; ? = inconclusive; . = no result shown. The call rests on the fitted dose curve; in most records, active means well fitted curve in the direction sought with a large enough effect; inconclusive means small, poorly fitted or top-dose-only effect, or another doubt; inactive means no such curve, though single readings can be large; an effect the other way counts as inactive or inconclusive. Potency means the concentration at half of the fitted maximal effect.

SMILES	Nrf2 inh	HepG2 tox	TGFb inhibitor	S2 tox	A549 viability	ATXN2 expr inh
COc1ccc(NC(=O)c2cn(-c3ccccc3)nc2-c2ccncc2)cc1	12%	-19%	7%	i	-2%	-25%
CCCCCn1c(=O)[nH]c2cc(C(=O)NCc3ccc4c(c3)OCO4)ccc2c1=O	9%	-26%	9%	i	3%	-10%
CCOc1cc(/C=C(/NC(C)=O)C(=O)O)cc(Cl)c1OCc1ccc(Br)cc1	2%	-3%	3%	i	3%	14%
CCCN1CCCc2cc(CN(CCCN3CCOCC3)C(=O)Nc3ccc(Cl)c(Cl)c3)ccc21	.	-37%	?	10µM*	?	0%
CCCCN(CCCNc1ncnc2nc[nH]c12)c1ccccc1	?	3.2µM*	?	?	-2%	?
Cc1cc(N)ccc1NC(=O)c1ccccc1	14%	15%	0%	i	-11%	3%
O=C(CCSc1nnc(-c2ccncc2)o1)Nc1ccc(Cl)cc1	-21%	-52%	-20%	i	1%	-17%
CC(C)Oc1ccc(C(CCN)C2CCCCC2)cc1 (centres undefined)	?	11µM*	?	.	-13%	?
COC(=O)c1ccccc1NC(=O)CSc1nc2ccsc2c(=O)n1CCCCC(=O)O	.	-8%	-1%	i	.	.
CC(C)Nc1nc(Cl)nc(NNC(=O)C(C)Oc2ccccc2)n1 (centres undefined)	-24%	0%	-10%	i	-1%	-3%
O=Cc1c(Cl)nc2ccccn2c1=O	?	0.56µM*	?	i	1%	18%
Cc1ccc(OCc2nc(C#N)c(NCCc3ccccc3)o2)cc1	?	-28%	22µM*	.	0%	.
C=CC[C@H](CC(=O)N(CCO)Cc1ccccc1)C(=O)N[C@@H](COC(=O)[C@@H](CC=C)Cc1ccc(F)cc1)Cc1c[nH]c2ccccc12	18µM*	-49%	?	28µM*	?	-23%
Cc1ccc(CNC(=O)CC2Oc3ccccc3NC2=O)cc1 (centres undefined)	11%	-4%	1%	.	1%	.
COc1ccc(NC(=O)C(C)Sc2cc(-c3ccccc3)nc(C)n2)cc1Cl (centres undefined)	21µM*	0%	0%	.	?	.
COc1cccc(C2=C(C(C)=O)Sc3nnc(C4CCCCC4)n3N2C(C)=O)c1	.	-53%	?	.	?	.
Cc1ccc(-c2onc(C)c2C)cc1S(=O)(=O)NC1CCC(C)CC1 (centres undefined)	?	-36%	10µM*	.	-20%	.
S=C(Nc1cccc(Cl)c1)N(CCCN1CCCC1)Cc1cccn1Cc1ccc(Cl)cc1	4%	25µM*	?	28µM*	-3%	32µM*
O=C1CN(C(=O)COC(=O)c2ccc(Br)o2)c2ccccc2N1	8%	0%	18%	i	0%	.
COc1ccc(C2CC(O)(c3ccccc3)Oc3c(C)ccc(C(C)C)c32)cc1 (centres undefined)	-21%	-33%	16µM*	.	9%	.
Cc1nc(SCC(=O)c2cc3ccccc3oc2=O)c(C#N)c(-c2ccccc2)c1C(=O)Nc1ccccc1	23µM*	2%	-2%	i	-13%	-14%
O=[N+]([O-])c1cc(C(F)(F)F)ccc1NCCNC(=S)Nc1ccc(Cl)cc1	?	10µM*	5µM*	?	?	?
CCCCCCCCCC[N+](C)(C)CC/C=C1/c2ccccc2Sc2ccc(Cl)cc21	?	-107%	?	7.9µM*	-6%	.
